Screening results as filed in PubChem.
The list is not random: actives were taken first. Their share in the collection is about 19%.
DT40 TDP1 CPT = growth inhibition of DT40 Tdp1-/-;hTDP1 cells with camptothecin (screen for TDP1 inhibitors); Potency, µM (series often up to 46.2 µM), most hits filed as inhibitors; chicken DT40 Tdp1-/-;hTDP1 cells + 20 nM CPT, ATP luminescence, 48 h; actives 12% (n = 420,000); further: nearly all actives have a fitted effect of over 55% in size
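Chicken DT40 Tdp1-/- cells complemented with human TDP1, 400 cells/well, exposed to compounds plus 20 nM camptothecin for at least 48 h at 37 C; viability read as ATP content by CellTiter-Glo luminescence.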
TDP1 cell noCPT = qHTS for Inhibitors of human tyrosyl-DNA phosphodiesterase 1 (TDP1): qHTS in cells in absence of CPT; DT40 Tdp1-/- hTDP1 cells, no CPT, ATP luminescence, 48 h; Potency, µM (highest dose often 46.2 µM), most hits filed as inhibitors; actives 15% (n = 420,000); AID 686978, 2013; further: nearly all actives have a fitted effect of over 55% in size
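Camptothecin absent (DMSO only). Human TDP1-complemented DT40 knockout cells, 400 cells/well, 37 °C for minimum 48 hr; ATP measured via CellTiter-Glo, 30 min dark incubation, luminescence.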
HT1080 IDH1KD tx = kills HT-1080 cells with IDH1 knockdown | actives 2% (n = 360,000) | Potency, µM (titrated, usually from 46.1 µM), usual class: cytotoxic | HT-1080 IDH1 knockdown viability, ATP luminescence, 48 h
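Using the IDH1-knockdown HT-1080 line run in the same batch and compound series as the NT line, viability after 48 h at 37 °C was determined by CellTiter-Glo luminescence and expressed as % activity.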
HT1080-NT tox = kills 2HG-producing HT-1080-NT fibrosarcoma cells; HT-1080-NT fibrosarcoma viability, CellTiter-Glo ATP luminescence, 48 h; Potency, µM (top dose mostly 46.1 µM), actives largely listed as cytotoxic; actives 1.6% (n = 360,000);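 further: NT is the 2HG producing partner of a matched IDH1 knockdown line; nearly all actives have a fitted effect of over 55% in size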
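Compounds were tested in concentration-response format on HT-1080-NT cells for 48 hours at 37 degrees C. Cell viability came from CellTiter-Glo luminescence; curves were classified by r2, response magnitude and activity.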
IL1B secr inh = inflammasome signaling inhibition, IL-1 beta readout | THP-1 LPS/ATP IL-1B secretion, AlphaLISA, 16 h; active compounds read low | activity change, % at 57.5 µM | actives 4.7% (n = 360,000); in the data active means activity change below about -50%; inconclusive means mostly about -30% to -49%
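THP-1 cells pretreated 1 hr with compounds (up to 57.5 uM final), then stimulated with LPS (250 ng/mL final) plus ATP (1.25 mM final); secreted IL-1B measured by AlphaLISA after 16 hr, decreased signal indicating inhibition.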
ELG1 repair inh = ELG1-dependent DNA repair inhibition; HEK293T ELG1-luciferase reporter, luminescence, 16 h; DNA damage induced by 5-fluorouridine; Potency, µM (doses to about 46.1 µM), most hits filed as inhibitors; actives 2.3% (n = 330,000); further: nearly all actives have a fitted effect of over 55% in size
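Quantitative HTS, concentration-response format. 2,000 cells/well co-treated with 5-fluorouridine and compound, 16 hr in 5% CO2 at 37 °C; ONE-Glo luminescence read after 30 min.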
Hits are given with their value; n = inactive; u = inconclusive; x = no result given; [ ] = dose if it differs, or a comment. Unless noted, the call rests on the fitted dose curve; in most records, active means well fitted curve in the direction sought with a large enough effect; inconclusive means small, poorly fitted or top-dose-only effect, or another doubt; inactive means no such curve, though single readings can be large; an effect the other way counts as inactive or inconclusive.

SMILES | DT40 TDP1 CPT | TDP1 cell noCPT | HT1080 IDH1KD tx | HT1080-NT tox | IL1B secr inh | ELG1 repair inh
O=[N+]([O-])c1ccccc1NCCNS(=O)(=O)c1ccc(Cl)cc1 | n | n | n | n | n | n
COc1ccccc1NC(=O)C1CCCN(c2ncnc3onc(-c4ccc(F)cc4)c23)C1 (stereo not drawn) | u | 16µM | x | x | x | x
O=C(Nc1c(C(=O)N2CCOCC2)oc2ccccc12)c1ccccc1Cl | u | n | n | n | u | n
O=C(Cn1nc(Cc2cccnc2)c2ccccc2c1=O)N1CCN(c2ccc(F)cc2)CC1 | u | 23µM | x | x | x | x
COc1cc(NCCCn2cnc3c(OCc4ccccc4)ncnc32)cc(OC)c1OC | u | u | n | n | n | x
CCCCc1ccc(S(=O)(=O)NC(=O)C2(C)CCN2C(=O)CC2CC2)cc1 (stereo not drawn) | n | n | n | n | n | x
CN(Cc1ccc(C(F)(F)F)cc1)C(=O)C1CC(=O)N(Cc2ccco2)C1 (stereo not drawn) | n | n | n | n | n | n
O=c1cc(-c2ccc(O)cc2)oc2cccc(O)c12 | 30µM | 30µM | x | x | x | x
CCN(CC)CCn1c2c(c(SCC(=O)Nc3ccc(F)c(F)c3)nc1=O)CCC2 | n | n | n | n | -66 | n
CCOCCn1ccc2c(OCC(=O)Nc3cccc([N+](=O)[O-])c3)cccc2c1=O | n | u | x | x | x | x
CC1CCCN(C(C(=O)NC2CCCCC2)c2cc3c(cc2[N+](=O)[O-])OCO3)C1 (stereo not drawn) | u | u | n | n | -59 | n
CCn1c(SCC(=O)Nc2ccccc2C(=O)OC)nnc1-c1ccc(N)cc1 | n | n | n | n | n | u
CCOc1ccc(NC(=O)N2CCC(N3CCCCC3)CC2)cc1 | n | n | x | x | x | x
O=C(Nc1cccc([N+](=O)[O-])c1)N1CCN(c2ccccc2)CC1 | n | u | n | n | n | u
COc1cc2c(cc1[N+](=O)[O-])-c1ccc([N+](=O)[O-])cc1C2=NO | 25.9µM | 14.6µM | n | n | u | x
CS(=O)(=O)Nc1ccc2c(c1)[C@H]1C[C@H](CC(=O)NCc3ccccc3)O[C@H](CO)[C@H]1O2 | n | n | n | n | n | x
COc1ccc(/C=C/C(=O)c2cc(Cl)ccc2O)c(OC)c1 | u | u | n | n | -100 | u
Cc1ccc(-c2cc(C(=O)NCCN3CCOCC3)c3ccccc3n2)o1 | n | n | n | n | n | n
O=C(Nc1ccc(-c2nc3ccccc3o2)cc1)c1cc(-n2cnnc2)ccc1Cl | 18µM | u | n | n | u | u
Cc1csc(/C(=N\O)c2csc(C)n2)n1 | n | u | 16µM | u | n | n
Cc1ccsc1CCN1C(=O)N(c2ccccc2)C(=O)C1CC(=O)Nc1ccc(Cl)cc1 (stereo not drawn) | 26µM | u | x | x | x | x
O=C(CSc1ccccn1)N/N=C/c1cc([N+](=O)[O-])ccc1O | u | u | n | n | n | 16.4µM
COc1ccc(C2CC(c3cccs3)=NN2C(=O)c2ccc(Br)o2)cc1 (stereo not drawn) | 23µM | u | n | n | n | n
Cc1cc(C)c(C)c(S(=O)(=O)NCC(=O)NCC2CCCCC2)c1C | n | u | n | n | n | n
CC1=C/C(=N\OS(=O)(=O)c2ccccc2)C(C(C)C)=CC1=O | 1.6µM | 2.3µM | u | u | -95 | u
SMILES | DT40 TDP1 CPT | TDP1 cell noCPT | HT1080 IDH1KD tx | HT1080-NT tox | IL1B secr inh | ELG1 repair inh
CCN(Cc1ccncc1)C(=O)c1cccc(S(=O)(=O)N2CCCCC2)c1 | n | n | n | n | n | u
COc1cccc(Cn2c3ccc(NC(=O)CC(C)C(F)(F)F)cc3c(=O)n2C)c1 (stereo not drawn) | u | u | n | n | n | x
Cc1cccc(-c2ccc3c(c2)C2CC3CCN2Cc2ccc3c(c2)OCO3)c1 (stereo not drawn) | u | u | u | n | n | x
CCc1ccc(OC2(C)CCN(Cc3ccc(SC)cc3)C2)cc1 (stereo not drawn) | u | u | u | u | n | x
CC(C)[C@H](NC(=O)c1ccccc1)C(=O)OCC(=O)/C=C1/N(C)c2ccccc2C1(C)C | 10µM | 8.2µM | n | n | n | n
COCCn1c(SCC(=O)Nc2cccc(OC)c2)nc2c(oc3ccccc32)c1=O | 5.8µM | 7.3µM | n | n | n | u
CCN(C(=O)c1ccc(S(=O)(=O)N2CCC(C)CC2)cc1)C1CCS(=O)(=O)C1 (stereo not drawn) | n | n | n | n | n | n
CCCCN1C(=O)C(CC(=O)NC2CC2)CC(C(=O)N(CC)CC)=C1C (stereo not drawn) | n | n | n | n | n | x
